Experimental data: PubChem BioAssay AID2284350 (EPA ToxCast)
Results filed as inconclusive are left out. Active and inactive are the calls of the source. How the source made its calls: active means hit-call score of the fitted dose curve at least 0.9, where 1 is the maximum; inconclusive means response in the unintended direction; inactive means score below 0.9.

Each molecule was assayed on zebrafish Peroxisome Proliferator-activated Receptor alpha (PPARa), gene 563298 (assay: ATG_zfPPARa_EcoTox2: Attagene TRANS-FACTORIAL EcoTox-2 HepG2 Assay for zebrafish Peroxisome Proliferator-activated Receptor alpha (PPARa)).
Protocol: ATG_EcoTox2 is a cell-based, multiplexed assay created by modifying the existing Attagene TRANS-FACTORIAL system to include a panel of nuclear receptors from some or all the following species: human (Homo sapiens), african clawed frog (Xenopus laevis), rainbow trout (Oncorhynchus mykiss), japanese medaka (Oryzias latipes), and zebrafish (Danio rerio). The ECOTOX2-FACTORIAL format uses HepG2, a human liver cell line, with measurements taken at 24 hours after chemical dosing in a 24-well plate. ATG_zfPPARa_EcoTox2 is one of 29 assay components calculated in the ATG_EcoTox2 assay. It is designed to make measurements of mRNA induction, a form of inducible reporter, as detected with fluorescence intensity signals by Reverse transcription polymerase chain reaction (RT-PCR) and Capillary electrophoresis technology.The assay endpoint ATG_zfPPARa_EcoTox2 was analyzed in the positive analysis fitting direction relative to DMSO as the negative control and baseline of activity. Using a type of inducible reporter, measures of mRNA for gain-of-signal activity can be used to understand the reporter gene at the transcription factor-level as they relate to the gene PPARa. Furthermore, this assay endpoint can be referred to as a primary readout, because this assay has produced multiple assay endpoints where this one serves a reporter gene function. To generalize the intended target to other relatable targets, this assay endpoint is annotated to the nuclear receptor intended target family, where the subfamily is non-steroidal.
Human liver HepG2 cells are transiently transfected with multiple reporter transcription units (MRTUs) in 6-well plates using FuGene 6 reagent (Roche; 3 ml FuGene/1 mg DNA). The MRTU constructs are regulated by a cis-regulating element (promoter). Each RTU expresses a GAL4-UAS that regulates the transcription of a nearby target reporter gene sequence. A major difference between the CIS and TRANS system is that in CIS activities of endogenous TFs are measured, whereas the TRANS assay evaluates changes in activities of exogenous, chimeric NR-Gal4 proteins. […] At the end of 24 hour incubation, total RNA was isolated using TriZol reagent (Invitrogen). The isolated RNA is then reverse-transcribed using oligo(dT) primer and Mo-MLV reverse transcriptase (Invitrogen) with DNAse I (Ambion) treatment for 30 min. The one-tenth of the produced cDNA was amplified by PCR using Taq DNA polymerase (Invitrogen) and two reporter sequence-specific primers. The PCR products were fluorescently labeled by primer extension with 6-arboxyfluorescein (6-FAM) 5'-labeled reporter sequence-specific primer (2 min at 95 C, 20 s at 68 C and 10 min at 72 C) and these products were digested with 5U of HpaI (New England Biolabs) for 2h at 37 C. The fragments were purified using Qiaquick PCR columns (Qiagen), analyzed on an ABI 3130xL genetic analyzer (Applied Biosystems) with peak positions identified by using a set of X-rhodamine (ROX)-labeled MapMarker1000 molecular weight standards (BioVentures). The raw capillary electrophoresis data was processed using Attagraph software (Attagene).
With `O=P(Oc1ccccc1)(Oc1ccccc1)Oc1ccccc1` the outcome was “inactive”. In the case of `CCCCOCN(C(=O)CCl)c1c(CC)cccc1CC`, the outcome is reported as “inactive”. For `[Cl][Sn]([c]1ccccc1)([c]1ccccc1)[c]1ccccc1`, the outcome was “inactive”. For `O=C(O)C(F)(F)C(F)(F)C(F)(F)C(F)(F)C(F)(F)C(F)(F)C(F)(F)F`, the AC50 was 52.7 µM (active). With `O=S(=O)(O)C(F)(F)C(F)(F)C(F)(F)C(F)(F)C(F)(F)C(F)(F)F` the outcome was “inactive”.
